# Source: PubChem (National Center for Advancing Translational Sciences (NCATS))
# Most compounds without a hit are left out; they make up all but 8.8% or so of the library.
# KB-V1 cytotox – KB-V1 MDR subline cytotoxicity; KB-V1 MDR cells viability, CellTiter-Glo, 72 h; Potency, µM (titrated, usually from 46.1 µM), most hits filed as cytotoxic; 400,000 compounds, 3.4% hits; also: nearly all actives have a fitted effect of over 60% in size
#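 KB-V1 cells (P-gp-expressing MDR subline of KB-3-1) in phenol-red-free DMEM with 10% FBS were exposed to library compounds over a concentration series for 72 h at 37 degrees C. Viability read by CellTiter-Glo luminescence; concentration-effect curves fitted after normalization.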
# HT1080 IDH1KD tx – toxicity to HT-1080 IDH1 knockdown cells (counter line). AID 686971. Potency, µM (top dose mostly 46.1 µM), usual class: cytotoxic. HT-1080 IDH1 knockdown viability, ATP luminescence, 48 h. 360,000 compounds, 2% hits
#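 After a 2 h attachment period, IDH1KD HT-1080 cells took pin-transferred compound for 48 h at 37 °C; ATP-based luminescence after 10 min room-temperature reagent incubation reported viability.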
# IL1B secr inh – blocks inflammasome-driven IL-1 beta release; THP-1 LPS/ATP IL-1B secretion, AlphaLISA, 16 h; active compounds read low; AID 743279; 360,000 compounds, 4.7% hits; activity change, % at 57.5 µM; in the data active = activity change below about -50%; inconclusive = mostly about -30% to -49%
#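 Secreted IL-1B measured by AlphaLISA bead assay after 16 h compound exposure of THP-1 cells; compounds (final up to 57.5 uM) added 1 h before LPS (250 ng/mL) and ATP (1.25 mM) stimulation; lower signal means less secretion.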
# KB-3-1 cytotox – KB-3-1 parental cell cytotoxicity | KB-3-1 viability, CellTiter-Glo ATP luminescence, 72 h | Potency, µM (doses to about 46.1 µM), hits mostly cytotoxic | 400,000 compounds, 1.4% hits | AID 1347075; also: nearly all actives have a fitted effect of over 60% in size
#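 Here the drug-naive KB-3-1 line serves as comparator for MDR sub-line selectivity; cells received compound titrations, 72 h at 37 °C, then CellTiter-Glo readout.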
# HT1080-NT tox – kills 2HG-producing HT-1080-NT fibrosarcoma cells; HT-1080-NT fibrosarcoma viability, CellTiter-Glo ATP luminescence, 48 h; Potency, µM (series often up to 46.1 µM), hits mostly cytotoxic; 360,000 compounds, 1.6% hits; AID 686970;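 also: NT is the 2HG producing partner of a matched IDH1 knockdown line; nearly all actives have a fitted effect of over 55% in size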
#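 Viability by CellTiter-Glo luminescence after 48 h compound exposure at 37C of HT-1080-NT cells (750/well, RPMI, 5% FBS). % activity scaled between DMSO wells and medium-only wells, then curve-fitted and categorized by curve class.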
# Hits are given with their value; . = inactive; ? = inconclusive; / = not tested or not shown. Unless noted, calls follow the shape of the dose curve; as a rule, active = well fitted curve in the direction sought with a large enough effect; inconclusive = small, poorly fitted or top-dose-only effect, or another doubt; inactive = no such curve, though single readings can be large; an effect the other way counts as inactive or inconclusive.
SMILES,KB-V1 cytotox,HT1080 IDH1KD tx,IL1B secr inh,KB-3-1 cytotox,HT1080-NT tox
CCOC(=O)C1CCCCN1S(=O)(=O)c1csc(C(N)=O)c1 (stereo not drawn),.,/,/,.,/
Cc1ccc(C(=O)N[C@H](C(=O)NC2CCCCC2)C(C)C)cc1,10.3µM,.,.,.,.
CC(=O)N/C(=C\c1ccccc1)C(=O)OCC(=O)N(C)C1CCCCC1,16µM,.,.,.,.
O=C(NCc1ccc(Cl)cc1)c1ccc(NC(=O)N2CC3CCCN3c3ccccc32)cc1 (stereo not drawn),.,/,/,.,/
O=C(c1ccccc1)C1C(c2ccccc2)C1[N+](=O)[O-] (stereo not drawn),.,.,-56,.,.
O=C(NCc1ccccc1)c1cc(C2CCCN(S(=O)(=O)c3cccs3)C2)on1 (stereo not drawn),.,.,-59,.,.
Cc1ccc(NC(=O)C[n+]2cc(-c3ccc(C)cc3)n3c2CCC3)cc1,.,.,/,.,.
COc1ccccc1NC(=O)N(Cc1cc2cc(OC)c(OC)cc2[nH]c1=O)CC1CCCO1 (stereo not drawn),.,.,?,.,.
CCOc1ccccc1-n1c(CN2CCN(C(=O)c3ccco3)CC2)nc2ccccc2c1=O,?,10µM,-103,.,5.6µM
O=C(c1cccc(C(F)(F)F)c1)N1CCC(O)(CS(=O)(=O)Cc2ccc(Cl)cc2)CC1,11.6µM,.,.,.,.
CC(=O)Nc1ccc(S(=O)(=O)N2CCC(c3nc4c(nnn4Cc4ccccc4Cl)c(=O)[nH]3)CC2)cc1,.,.,-50.8,.,.
Cc1cc(O)c(Sc2ncn[nH]2)cc1NS(=O)(=O)c1ccc(Cl)cc1,.,.,.,?,.
CCOC(=O)c1c2c(n(Cc3ccccc3)c1C)C(=O)C(=O)c1ccccc1-2,3.3µM,?,-100,2.9µM,23µM
CCO[C@H]1OC(C(=O)N2CCN(Cc3ccc4c(c3)OCO4)CC2)=C[C@@H](c2csc3ccccc23)[C@@H]1CCCO,.,?,-60.9,?,?
COc1ccc(C2(O)CN(c3ccccc3)C3=[N+]2CCS3)cc1OC (stereo not drawn),?,.,.,.,.
Cc1ccc(CNC(=O)CSCc2nc(-c3cccc(C)c3)oc2C)cc1,.,/,/,?,/
COc1ccc(CCN2CCCn3c2nc2c3c(=O)n(CC(N)=O)c(=O)n2C)cc1OC,.,.,.,.,.
O=C(c1cc(-c2ccncc2)nc2ccc(Cl)cc12)N1CCN(Cc2ccc3c(c2)OCO3)CC1,?,.,-83.0,.,.
Cn1ncc2c(NNC(=O)C3CCCCC3)ncnc21,.,.,.,.,.
Cc1ccc(NC(=O)CN2C=NS(=O)(=O)c3ccccc32)c(C)c1,.,/,/,.,/
CCCCn1c(SCc2nc3ccccc3s2)nc2ccccc2c1=O,?,.,.,23µM,.
CCOC(=O)c1c(C)n(C(=O)c2ccco2)c(=O)n1C(=O)c1ccco1,.,.,-68,.,.
CC(C)N1CCN(Cc2cn[nH]c2C2CCCCC2)CC1CCO (stereo not drawn),.,.,.,.,.
O=C(/C=C/c1cccc([N+](=O)[O-])c1)N1CCN(c2ccc(F)cc2)CC1,21µM,.,.,.,.
Cc1cc(C)cc(S(=O)(=O)c2cnc3ccccc3n2)c1,.,?,-99.1,.,.
SMILES,KB-V1 cytotox,HT1080 IDH1KD tx,IL1B secr inh,KB-3-1 cytotox,HT1080-NT tox
CCN(CC)CCOc1ccc2c(c1)C(=NO)c1cc(OCCN(CC)CC)ccc1-2,.,7.1µM,-105,.,10µM
CCOC(=O)c1cccc(NC(=S)NCc2ccc(C)cc2)c1,.,.,.,.,.
CC(=O)Nc1ccc(-c2ccnc3c2CC(C(=O)Nc2cccnc2)O3)cc1 (stereo not drawn),.,13µM,.,?,13µM
COc1ccc(-c2cc(C(=O)N3CCN(C(c4ccccc4)c4ccccc4)CC3)no2)cc1,21µM,.,.,?,.
CCOC(=O)c1cccc(NC(=O)CNS(=O)(=O)c2cccs2)c1,23.1µM,.,.,.,.
COc1ccc(NC(=O)CCC(=O)c2cccs2)cc1Cl,.,.,.,.,.
Cc1ccc(S(=O)(=O)Cc2cc(F)c([N+](=O)[O-])cc2[N+](=O)[O-])cc1,?,6.51µM,-92.4,?,2.91µM
N#Cc1c(-c2ccccc2)nc(SCc2ccc(Cl)cc2)[nH]c1=O,.,.,-54,.,.
O=C1C=C(c2ccc3[nH]ccc3c2)C[C@@H](c2ccc(Cl)cc2)C1,.,?,.,.,?
CCOC(=O)N1CCC(NC(=O)c2cc(S(=O)(=O)N3CCOCC3)ccc2F)CC1,.,.,.,.,.
CC(NC(=O)COC(=O)c1ccc(N(C)C)cc1)c1ccccc1 (stereo not drawn),.,18µM,.,.,.
CC(=O)c1ccc(OCCCC(=O)NC2CCCc3ccccc32)cc1 (stereo not drawn),16µM,.,.,.,.
O=C(c1cc(-c2ccc(Cl)cc2)on1)N1CCOCC1,.,.,.,.,.
c1csc(CNc2ncnc3sccc23)c1,.,25.9µM,.,.,.
CC(=O)Oc1ccc(C#C/C=C2\c3ccccc3C(=O)N2c2ccccc2)cc1,.,.,-99.6,?,.
CCc1nc2ccc(C(=O)Nc3cc(-c4ccccc4)ccc3OC)cn2c1N(C)Cc1ccc(OC)cc1,.,.,?,.,.
COc1ccccc1NC(=O)c1cc(S(=O)(=O)NCCC2=CCCCC2)ccc1F,.,/,/,.,/
Cc1cc(C)c2c(=O)cc(CSc3nnc(-c4ccccc4)n3C)[nH]c2c1,.,/,/,.,/
OC(c1ccccc1)(c1nc(-c2cccc(F)c2)cs1)C(F)(F)F (stereo not drawn),.,?,.,.,18.4µM
CCN(CC)C(=O)CSc1nc2cc3c(cc2c(=O)n1CCCC(=O)NCCc1ccc(OC)c(OC)c1)OCO3,.,.,?,.,.
CCOC(=O)C1=C(COC(=O)Cc2ccccc2)NC(=O)NC1C (stereo not drawn),.,.,.,.,.
CC1(Cc2cc(Cl)ccc2C(F)(F)F)C(=O)Nc2ccc(-c3ccc(F)c(Cl)c3)cc21 (stereo not drawn),.,.,.,.,?
C[C@@H]1COC(=O)[C@@H](NC(=O)OCC2c3ccccc3-c3ccccc32)C/C=C\C[C@@H](CC(=O)N(CCO)Cc2ccccc2)C(=O)N1,?,.,.,.,.
Cc1ccc(NC(=O)C(=O)C2C(=O)Nc3ccccc32)cc1 (stereo not drawn),.,.,.,.,.
COc1ccc(N2CC(C(=O)OC(C)C(=O)c3ccccc3)CC2=O)cc1 (stereo not drawn),?,.,.,.,.
O=[N+]([O-])c1cccc(S(=O)(=O)N2CCC(c3nc(-c4ccncc4)no3)CC2)c1,.,.,.,.,.
